In PMC4336329 (PLoS ONE, 2015):
About 14,000 (4.5%) of roughly 310,000 compounds showed an effect of 50% or more. Effects have a minus sign here. The sample holds strong results, similar compounds and a random draw of the others, so the mix is not that of the screen.

Target: human ether-à-go-go-related gene (hERG) potassium channel (human, UniProt Q12809)
Assay: primary screen, population patch clamp on CHO cells stably expressing hERG; higher = less effect of the substance
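Note: peak tail current of the secondary pulse compared with the same well before compound.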

human ether-à-go-go-related gene (hERG) potassium channel, sequence (Q12809 whole entry, looked up): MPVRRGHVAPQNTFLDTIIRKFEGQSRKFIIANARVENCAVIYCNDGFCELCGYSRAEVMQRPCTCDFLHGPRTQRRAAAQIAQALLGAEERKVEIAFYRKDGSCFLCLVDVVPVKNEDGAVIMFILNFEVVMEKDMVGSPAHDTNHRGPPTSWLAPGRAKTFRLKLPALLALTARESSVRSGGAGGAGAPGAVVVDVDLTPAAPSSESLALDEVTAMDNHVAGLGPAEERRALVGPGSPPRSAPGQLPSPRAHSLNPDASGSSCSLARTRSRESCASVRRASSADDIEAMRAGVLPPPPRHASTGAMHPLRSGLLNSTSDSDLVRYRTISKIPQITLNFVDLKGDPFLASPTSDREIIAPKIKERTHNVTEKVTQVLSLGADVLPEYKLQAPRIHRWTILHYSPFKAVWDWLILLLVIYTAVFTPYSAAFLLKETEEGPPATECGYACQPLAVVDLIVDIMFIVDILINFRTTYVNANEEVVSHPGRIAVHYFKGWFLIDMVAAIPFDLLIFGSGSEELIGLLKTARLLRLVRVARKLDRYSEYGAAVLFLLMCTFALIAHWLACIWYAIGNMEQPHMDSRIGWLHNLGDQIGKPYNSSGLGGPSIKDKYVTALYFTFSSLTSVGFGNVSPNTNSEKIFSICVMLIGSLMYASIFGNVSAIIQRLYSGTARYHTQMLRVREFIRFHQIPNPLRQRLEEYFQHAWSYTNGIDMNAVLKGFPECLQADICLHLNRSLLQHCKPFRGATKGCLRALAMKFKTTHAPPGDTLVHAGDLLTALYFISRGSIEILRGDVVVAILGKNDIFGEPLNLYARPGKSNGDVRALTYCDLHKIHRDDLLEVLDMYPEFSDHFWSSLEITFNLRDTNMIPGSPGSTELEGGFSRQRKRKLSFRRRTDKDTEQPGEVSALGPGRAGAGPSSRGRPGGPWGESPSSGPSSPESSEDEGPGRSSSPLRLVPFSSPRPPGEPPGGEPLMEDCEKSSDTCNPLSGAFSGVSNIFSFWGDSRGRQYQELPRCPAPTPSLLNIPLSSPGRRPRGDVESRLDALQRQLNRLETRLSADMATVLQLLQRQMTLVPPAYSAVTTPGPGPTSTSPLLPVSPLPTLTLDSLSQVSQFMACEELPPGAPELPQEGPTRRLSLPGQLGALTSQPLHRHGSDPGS

| SMILES | hERG current change (%, negative = inhibition) at 10uM [%] |
| --- | --- |
| O=C(c1ccccc1)N1CCN(c2ccc(N3CCOCC3)nn2)CC1 | -1.73 |
| CCC(=O)N1CCN(c2ccc(Cl)cc2NC(=O)c2cccc([N+](=O)[O-])c2)CC1 | -49.2 |
| Cc1cccc(C)c1-n1c(C)cc(/C=N/NC(=O)c2ccncc2)c1C | -12 |
| CN(CCOc1ccccc1)C(=S)Nc1ccc(OC(F)F)cc1 | -55.2 |
| O=C(CSc1n[nH]c(=O)[nH]c1=O)N/N=C/c1ccccc1 | 8.14 |
| COc1ccccc1NC(=O)CSc1nnc(-c2ccco2)n1Cc1ccco1 | -65.4 |
| O=C(c1cc2ccccc2o1)N1CCC(N2CCC(C(=O)N3CCCC3)CC2)CC1 | -55.7 |
| O=C(CN1CCc2ccccc2C1)NCC(=O)Nc1ccc(F)cc1 | 13.5 |
| CCOC(=O)C(C)Sc1nc(C2CC2)cc(C(F)(F)F)c1C#N (stereo not drawn) | 5.04 |
| O=C(NCc1ccco1)c1ccc(S(=O)(=O)c2cccc(S(=O)(=O)N3CCOCC3)c2)cc1 | 2.58 |
| Cc1ccc(NC(=O)c2cccc(S(=O)(=O)N3CCN(c4ccccc4)CC3)c2)nc1 | -1.19 |
| Cc1ccc(C(C)NC(=O)Cc2cccs2)cc1C (stereo not drawn) | -44.2 |
| Cc1ccc(Cl)cc1N1CCN(C(=O)c2cc3c(=O)[nH]c4ccccc4c3n2C)CC1 | 8.91 |
| CCCCn1nc(C(=O)Nc2ccccc2N2CCCC2)c2ccccc2c1=O | -9.4 |
| Cc1ccc(C(=O)NCCc2ccccc2)cc1 | -1.2 |
| CCOC(=O)/C(C#N)=C/N1CCOCC1 | -1.97 |
| Cn1cc(CN2CCC(n3nccc3NC(=O)Cc3ccccc3)CC2)cn1 | -41.8 |
| Cc1cccc(N2CCN(Cc3nc(-c4cccc(Oc5ccccc5)c4)oc3C)CC2)n1 | 4.13 |
| CCN1CCN(c2nc(Nc3ccccc3F)nc(N)c2[N+](=O)[O-])CC1 | -56.6 |
| CN(C)C(CNC(=O)c1cc(S(=O)(=O)N(C)c2ccccc2)ccc1Cl)c1ccccc1 (stereo not drawn) | -39.6 |
| COC(=O)c1ccc(/C=N/Nc2nc3ccccc3[nH]2)cc1 | 11.4 |
| COc1ccc(C2=CC(c3c(C)nn(-c4ccccc4)c3Cl)n3nnnc3N2)cc1OC (stereo not drawn) | 11.4 |

| SMILES | hERG current change (%, negative = inhibition) at 10uM [%] |
| --- | --- |
| O=[N+]([O-])c1cc(Cl)ccc1Nc1ccccc1 | 9.85 |
| COc1cc(CNCC2CCCO2)ccc1OCC(N)=O.Cl (stereo not drawn) | 16.3 |
| Cc1nc([N+](=O)[O-])c(SCC(N)=O)n1Cc1ccccc1 | 27.8 |
| O=C(C1CCC1)N(CCc1ccccc1)Cc1nc2ccccc2c(=O)[nH]1 | -4.04 |
| CCNC(=S)NCc1ccc(F)cc1 | 5.03 |
| Cc1ccc2c(c1)N(C(=O)CCC(=O)NCCCN1CCOCC1)CCO2 | 5.17 |
| CCOc1ccc(/C=N/NC(=O)c2c(C)n(C)c3ccc(OC)cc23)cc1 | -5.78 |
| Cl.Nc1nc(Nc2cccc(F)c2)nc2ccccc12 | -19.3 |
| CC(=O)Nc1ccc(S(=O)(=O)Nc2c(NC3CCCCC3)c3ccccc3oc2=O)cc1 | 7.19 |
| O=C(O)c1cc2c(cc1NC(=O)c1c(F)cccc1Cl)OCCCO2 | 5.08 |
| CC(=O)Oc1ccc(/C=C(\NC(=O)c2ccco2)C(=O)Nc2ccc(C(C)=O)cc2)cc1 | -26.2 |
| CCN(CC)S(=O)(=O)c1ccc(NS(=O)(=O)c2ccc(C)c(C)c2)cc1 | -21.6 |
| CC(=O)N=c1c(C#N)cc2c(=O)n3cccc(C)c3nc2n1CCCOC(C)C | -50.4 |
| COC(=O)C1=C(c2ccc(S(C)(=O)=O)cc2)C[C@@H]2CC[C@H]1N2C(=O)NCc1ccccc1 | -29.6 |
| CCOc1ccc(N2C(=O)Nc3ccc(Br)cc3C2(O)C(=O)NC(C)C)cc1 (stereo not drawn) | 8.92 |
| O=C1CCN(CCc2ccccc2)CCN1[C@H](COc1ccccc1)c1ccccc1 | -75.9 |
| CCOc1ccc(NC(=O)CN(C)S(=O)(=O)c2ccc(-c3ccc(=O)[nH]n3)s2)cc1 | 2.54 |
| Cc1ccccc1OCC(O)CN1CCN(C)CC1.Cl (stereo not drawn) | -0.704 |
| C=CCc1cccc2cc(C(=O)N3CCN(C(=O)OCC)CC3)c(=O)oc12 | -26.9 |
| CC(C)OCCCNC(=S)N1CCC(C(=O)c2ccc3c(c2)OCCO3)CC1 | -22.9 |
| N#C/C=C(/N)c1ccc(Br)cc1 | 7.26 |
| CCc1c(C)nc2ncnn2c1N1CCCC(C(=O)NCCc2ccccc2)C1 (stereo not drawn) | -15.2 |

| SMILES | hERG current change (%, negative = inhibition) at 10uM [%] |
| --- | --- |
| C=CCn1c(COc2ccccc2)nnc1SCC(=O)C(C)(C)C | -13.6 |
| O=C(Nc1ncc(C(F)(F)F)cc1Cl)c1ccc(S(=O)(=O)N2CCOCC2)cc1 | -13.4 |
| O=c1[nH]nc(Sc2ncnc3sccc23)n1CCc1ccccc1 | -18.3 |
| C/C(=N\NC(=O)c1ccc(O)cc1)c1cc2ccccc2o1 | -50.3 |
| O=C(c1cccc(C(F)(F)F)c1)C1CCCN(Cc2cccn2-c2ccccn2)C1 (stereo not drawn) | -83.5 |
| NS(=O)(=O)c1ccc(CNC(=O)CCC2CCCCC2)cc1 | -2.5 |
| CC(OC(=O)c1ccc(Br)c(S(=O)(=O)N2CCOCC2)c1)C(=O)NC1CCCCC1C (stereo not drawn) | -49.9 |
| CCN(CC)S(=O)(=O)c1cccc(NC(=O)CNc2cccc(S(=O)(=O)N3CCCC3)c2)c1 | 5.46 |
| CCCCOCCCNC(=O)N[C@H](C(=O)OC)C(C)C | 10.7 |
| CCOC(=O)c1cc(-c2ccc(C)cc2)n(CCC(=O)NCCCOC)c1C | -11.5 |
| O=C(O)CCCN1C(=O)/C(=C\C(Cl)=C\c2ccccc2)SC1=S | 13.6 |
| Cc1ccc(C(=O)NNC(=O)CCN2C(=O)C3CCCCC3C2=O)cc1 (stereo not drawn) | -5.88 |
| Cc1ccc(S(=O)(=O)C2(C(=O)Nc3cccc(F)c3)CC2)cc1 | 0.141 |
| Cc1cccc(C)c1NC(=O)NCCCN1CCN(c2ccccc2)CC1 | -41.1 |
| COc1ccc(OCc2cccc(C(=O)N3CCCC3)c2)cc1 | -3.08 |
| CCOC(=O)C1=C(C)OC(N)=C(C#N)C1c1cc(OC)c2c(c1)OCO2 (stereo not drawn) | -20.6 |
| Cc1nc2cc(NC(=O)CS(=O)(=O)c3ccc(F)cc3)ccc2s1 | -55.8 |
| CCC(CC)C(=O)Nc1ccc(Nc2ccccc2)cc1 | 8.32 |
| O=C(NCCCCO)c1ccc2c3c(cccc13)CC2 | 7.52 |
| COc1ccc(NC(=O)CN2CCN(CC(=O)Nc3ccc4c(c3)OCO4)CC2)cc1 | -78.1 |
| O=C(COC(=O)C(Cc1ccccc1)NC(=O)c1ccc(Cl)cc1)c1ccc(Cl)cc1 (stereo not drawn) | -27.3 |
| CCN(CC)CCn1cnc2c1c(=O)n(CCOC(=O)c1cc(OC)c(OC)c(OC)c1)c(=O)n2C.Cl | -60.3 |

| SMILES | hERG current change (%, negative = inhibition) at 10uM [%] |
| --- | --- |
| Cc1ccccc1C(=O)NC(=S)NCc1cccnc1 | 31.9 |
| CCc1ccc(NC(=O)CNS(=O)(=O)c2c(C)noc2C)cc1 | -2.28 |
| Cc1ccc(NC(=O)c2oc3ccc(S(=O)(=O)N4CCOCC4)cc3c2C)c(C)c1 | 5.03 |
| COc1c(O)ccc2c1-c1c3c(cc4c1C(C2)N(C)CC4)OCO3 (stereo not drawn) | -28.7 |
| O=C(O)C1C2C=CC(C2)C1C(=O)NCc1cccs1 (stereo not drawn) | 9.44 |
| O=C(c1nn(-c2ccccc2)c(=O)c2ccccc12)N1CCN(c2ccccn2)CC1 | -16.5 |
| Cc1c(C(=O)N2CC(C)OC(C)C2)sc2nc(-c3ccccc3)cn12 (stereo not drawn) | -15.2 |
| COc1cc(C(=O)NCCOc2cc(C)cc(C)c2)c(Br)c(OC)c1OC | -18.4 |
| CCOC(=O)N1CCN(c2c(-c3ccc(C)cc3)c(=O)c2=O)CC1 | -29.7 |
| O=C(CN(Cc1ccccc1)S(=O)(=O)c1ccc(F)cc1)NCc1ccncc1 | -52.3 |
| O=S(=O)(Cc1noc(-c2ccc(Cl)cc2)n1)Cc1ccco1 | -4.77 |
| CCOc1ccc(C2=CSC3=NCCN23)cc1Cl | -22.8 |
| CCOC(=O)CNC(=S)N(Cc1ccccc1F)C1CCCCC1 | -73 |
| Cc1cccc(-c2c3c(=O)n(C)c(=O)n(C)c3cn2-c2ccccc2O)c1 | 1.06 |
| CCN(Cc1ccncc1)C(=O)c1cc(COc2c(C)cccc2C)on1 | -75.3 |
| Cc1cc(C)c2c(CCl)cc(=O)oc2c1 | -1.06 |
| CCOC(=O)c1c(NC(=O)CSc2nnc(CNC(=O)c3ccco3)n2C)sc2c1CCC2 | -50.1 |
| CC(CNC(=O)CCS(=O)(=O)c1ccc2c(c1)NC(=O)CO2)c1ccccc1 (stereo not drawn) | -6.68 |
| Cc1ccc(CS(=O)Cc2ccc(C(=O)NC3CCC(C)CC3)o2)cc1 (stereo not drawn) | -51 |
| CC(C)CCN1CCN(C2CCN(c3ccc4c(c3)OCO4)CC2)CC1CCO (stereo not drawn) | -17.6 |
| CCN(CC)c1ccc2cc(-c3nc4ccccc4n3C)c(=O)oc2c1 | 22.9 |
